Assay results published in PubChem BioAssay (Tox21).
Results filed as inconclusive are left out. The source made the active and inactive calls. Unless noted, the call rests on the fitted dose curve; in most records, active means well fitted curve in the direction sought with a large enough effect in the repeat runs; inconclusive means weak or mixed curves; inactive means no such curve, though single readings can be large; an effect the other way counts as inactive or inconclusive.

What was measured:
[1] = qHTS assay to identify small molecule antagonists of the glucocorticoid receptor (GR) signaling pathway - cell viability counter screen (AID 720693); further: nearly all actives have a fitted effect of over 55% in size
[2] = qHTS assay for identifying genotoxic compounds that show differential cytotoxicity against isogenic chicken DT40 cell lines with known DNA damage response pathways - wild type cell line (AID 743012); further: nearly all actives have a fitted effect of over 60% in size
Procedure, shortened: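 Cells (DT40 wild type, 300/well) are treated with DMSO-dissolved compounds after a ~0.5 h pre-incubation and kept 40 h at 37 C/5% CO2. Viability is then measured by CellTiter-Glo luminescence following 30 min at room temperature.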

[3] = qHTS assay to identify small molecule antagonists of the androgen receptor (AR) signaling pathway - cell viability counter screen (AID 743033; further: nearly all actives have a fitted effect of over 45% in size)
[4] = target: Androgen receptor (Homo sapiens) (UniProt P10275); test: qHTS assay to identify small molecule antagonists of the androgen receptor (AR) signaling pathway (AID 743035; active means well fitted inhibition curve with a large enough effect in the signal ratio in the repeat runs, not every such curve was filed as active; the % refers to the signal ratio)
Chain of Androgen receptor (Homo sapiens) (P10275 whole entry, looked up): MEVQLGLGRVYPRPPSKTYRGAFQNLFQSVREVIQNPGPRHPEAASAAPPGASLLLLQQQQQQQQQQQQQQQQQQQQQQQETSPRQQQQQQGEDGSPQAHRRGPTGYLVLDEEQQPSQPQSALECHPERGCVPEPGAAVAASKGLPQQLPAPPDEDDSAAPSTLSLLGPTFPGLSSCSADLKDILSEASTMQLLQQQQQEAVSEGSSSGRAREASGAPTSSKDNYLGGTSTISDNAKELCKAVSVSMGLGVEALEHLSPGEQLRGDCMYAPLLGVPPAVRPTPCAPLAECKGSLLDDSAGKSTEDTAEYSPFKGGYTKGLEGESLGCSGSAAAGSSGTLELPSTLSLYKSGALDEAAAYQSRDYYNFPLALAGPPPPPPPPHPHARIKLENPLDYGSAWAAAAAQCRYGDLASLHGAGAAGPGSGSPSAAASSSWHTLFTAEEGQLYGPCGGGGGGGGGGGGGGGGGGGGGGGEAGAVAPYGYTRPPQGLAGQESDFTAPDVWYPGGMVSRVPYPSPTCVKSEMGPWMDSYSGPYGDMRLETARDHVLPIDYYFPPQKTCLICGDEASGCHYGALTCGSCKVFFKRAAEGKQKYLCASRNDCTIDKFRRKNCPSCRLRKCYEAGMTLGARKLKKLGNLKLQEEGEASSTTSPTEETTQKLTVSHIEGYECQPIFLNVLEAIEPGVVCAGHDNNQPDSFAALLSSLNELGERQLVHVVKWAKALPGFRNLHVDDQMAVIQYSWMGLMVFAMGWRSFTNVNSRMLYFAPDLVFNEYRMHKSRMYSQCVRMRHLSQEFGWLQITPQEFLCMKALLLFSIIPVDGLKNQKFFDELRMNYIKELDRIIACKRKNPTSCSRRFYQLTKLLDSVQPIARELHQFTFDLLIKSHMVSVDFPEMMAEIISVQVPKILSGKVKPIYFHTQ
Procedure, shortened: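 Antagonism is scored as loss of R1881-driven beta-lactamase reporter expression in HEK293 cells carrying the reporter under a UAS element, after 16 h co-treatment at 37C and a 2 h room-temperature FRET substrate read.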

[5] = target: Androgen receptor (Homo sapiens) (UniProt P10275); test: qHTS assay to identify small molecule agonists of the androgen receptor (AR) signaling pathway (AID 743036; active means well fitted activation curve with a large enough effect in the signal ratio in the repeat runs, with a control signal flat, not every such curve was filed as active; the % refers to the signal ratio)
Procedure, shortened: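 Agonist activity was scored by beta-lactamase reporter fluorescence in stably transfected HEK293 cells exposed to compounds for 16 h at 37C and 5% CO2. Substrate loading took 2 h at room temperature.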

[6] = target: Androgen receptor (Homo sapiens) (UniProt P10275); test: qHTS assay to identify small molecule agonists of the androgen receptor (AR) signaling pathway using the MDA cell line (AID 743040; further: nearly all actives have a fitted effect of over 20% in size)
Procedure, shortened: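 Human breast carcinoma MDA-kb2 reporter cells (MMTV-luc, AR/GR elements) were treated for 16 h at 37C in 0% CO2 following a 5 h settling period. Signal was quantified by ONE-Glo luminescence.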

[7] = qHTS assay to identify small molecule antagonists of the androgen receptor (AR) signaling pathway using the MDA cell line - cell viability counter screen (AID 743041; further: nearly all actives have a fitted effect of over 45% in size)
Procedure, shortened: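 Same-well cytotoxicity was assessed by CellTiter-Fluor in MDA-kb2 AR-luc cells after 16 h of compound treatment under R1881 agonism.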

[8] = qHTS assay to identify small molecule antagonists of the thyroid receptor (TR) signaling pathway - cell viability counter screen (AID 743064); further: nearly all actives have a fitted effect of over 50% in size
Procedure, shortened: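 Same-well viability check: GH3.TRE-Luc cells stimulated with 1 nM T3 alongside test compound for 23.5 h, followed by CellTiter-Fluor fluorescence.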

[9] = qHTS assay to identify small molecule antagonists of the thyroid receptor (TR) signaling pathway (AID 743065); further: nearly all actives have a fitted effect of over 55% in size
Procedure, shortened: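 GH3.TRE-Luc rat pituitary cells (two TREs driving luciferase) were dosed with compound, then stimulated with 1 nM T3 (final) for 23.5 h at 37 C. ONE-Glo luminescence was the read-out, with CellTiter-Fluor fluorescence as the cytotoxicity counter-screen.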

[10] = test system: thyroid hormone receptor (rat, GH3 cells); test: qHTS assay to identify small molecule agonists of the thyroid receptor (TR) signaling pathway (AID 743066; calls by dose curve)
[11] = target: Estrogen receptor (Homo sapiens) (UniProt P03372); test: qHTS assay to identify small molecule antagonists of the estrogen receptor alpha (ER-alpha) signaling pathway (AID 743069; active means well fitted curve in the direction sought with a large enough effect in the signal ratio in the repeat runs, not every such curve was filed as active; the % refers to the signal ratio)
Chain of Estrogen receptor (Homo sapiens) (P03372 whole entry, looked up): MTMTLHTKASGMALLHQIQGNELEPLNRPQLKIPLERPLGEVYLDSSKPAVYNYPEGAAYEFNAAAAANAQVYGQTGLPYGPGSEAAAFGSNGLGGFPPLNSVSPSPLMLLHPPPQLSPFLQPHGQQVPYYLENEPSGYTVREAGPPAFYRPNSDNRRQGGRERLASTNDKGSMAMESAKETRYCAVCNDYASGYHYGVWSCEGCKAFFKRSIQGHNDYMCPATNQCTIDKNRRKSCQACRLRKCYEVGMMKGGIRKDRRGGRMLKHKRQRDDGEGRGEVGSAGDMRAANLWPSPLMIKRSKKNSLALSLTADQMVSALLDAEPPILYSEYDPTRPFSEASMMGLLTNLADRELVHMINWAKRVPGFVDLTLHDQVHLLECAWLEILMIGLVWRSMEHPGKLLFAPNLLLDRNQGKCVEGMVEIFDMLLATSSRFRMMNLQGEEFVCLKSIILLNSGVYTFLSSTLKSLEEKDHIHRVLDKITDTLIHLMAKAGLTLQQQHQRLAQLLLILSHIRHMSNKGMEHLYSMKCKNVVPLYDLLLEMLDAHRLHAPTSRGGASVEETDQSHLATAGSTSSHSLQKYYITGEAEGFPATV
Procedure, shortened: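 Reporter cells (ER-alpha-bla, HEK293 background) are conditioned overnight in stripped-serum medium (2% charcoal-stripped FBS). Compound and 17beta-estradiol exposure runs 18 hr at 37C, 5% CO2.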

[12] = target: Estrogen receptor (Homo sapiens) (UniProt P03372); test: qHTS assay to identify small molecule agonists of the estrogen receptor alpha (ER-alpha) signaling pathway (AID 743075; calls by dose curve;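 further: HEK293 GripTite cells with ER-alpha and UAS-driven beta-lactamase reporter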)
[13] = target: Estrogen receptor (Homo sapiens) (UniProt P03372); test: qHTS assay to identify small molecule agonists of the estrogen receptor alpha (ER-alpha) signaling pathway using the BG1 cell line (AID 743079); conditions: BG1Luc4E2 cells, ERE-luciferase agonist, 22 h; activation: at 70.3 µM (top of the series); further: nearly all actives have a fitted effect of over 20% in size; further: potency means the concentration at half of the fitted maximal effect
[14] = qHTS assay to identify small molecule antagonists of the estrogen receptor alpha (ER-alpha) signaling pathway using the BG1 cell line (AID 743080; calls by dose curve;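 further: BG1 cells stimulated with 17beta-estradiol alongside compound; nearly all actives have a fitted effect of over 25% in size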)
Procedure, shortened: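 Readout is ONE-Glo luminescence, taken 30 min at room temperature after reagent addition, preceded by a CellTiter-Fluor viability read; BG1-Luc-4E2 cells had received compound and 17beta-estradiol for 21.5 h at 37 C.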

[15] = qHTS assay to identify small molecule antagonists of the estrogen receptor alpha (ER-alpha) signaling pathway using the BG1 cell line - cell viability counter screen (AID 743081);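 further: compound given together with 17beta-estradiol as the ER stimulus; nearly all actives have a fitted effect of over 45% in size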
Aromatase (Homo sapiens) = Aromatase (Homo sapiens) (UniProt P11511); test: qHTS assay to identify aromatase inhibitors (AID 743083); further: nearly all actives have a fitted effect of over 55% in size; further: potency means the concentration at half of the fitted maximal effect
Chain of Aromatase (Homo sapiens) (P11511 whole entry, looked up): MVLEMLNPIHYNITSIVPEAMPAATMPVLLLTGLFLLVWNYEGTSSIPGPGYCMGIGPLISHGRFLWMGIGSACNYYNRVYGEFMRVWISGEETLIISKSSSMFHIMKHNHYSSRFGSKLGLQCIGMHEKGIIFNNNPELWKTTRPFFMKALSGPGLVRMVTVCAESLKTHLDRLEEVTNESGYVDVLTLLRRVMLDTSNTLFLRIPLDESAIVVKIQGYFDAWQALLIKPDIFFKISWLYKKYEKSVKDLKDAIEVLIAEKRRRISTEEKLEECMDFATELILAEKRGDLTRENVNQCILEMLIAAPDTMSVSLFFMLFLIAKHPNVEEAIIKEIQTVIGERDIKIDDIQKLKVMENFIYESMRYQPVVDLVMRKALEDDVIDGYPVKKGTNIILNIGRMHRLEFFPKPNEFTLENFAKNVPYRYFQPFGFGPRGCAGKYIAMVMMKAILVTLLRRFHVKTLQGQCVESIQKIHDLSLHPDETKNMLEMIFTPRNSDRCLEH

[16] = qHTS assay to identify small molecule antagonists of the estrogen receptor alpha (ER-alpha) signaling pathway - cell viability counter screen (AID 743074; calls by dose curve;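 further: HEK293 cells carrying ER-alpha-UAS-bla reporter stimulated with 17beta-estradiol; nearly all actives have a fitted effect of over 45% in size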)
[17] = qHTS assay for identifying genotoxic compounds that show differential cytotoxicity against isogenic chicken DT40 cell lines with known DNA damage response pathways - Rev3 mutant cell line (AID 743014); further: nearly all actives have a fitted effect of over 55% in size; further: potency means the concentration at half of the fitted maximal effect
[18] = qHTS assay for identifying genotoxic compounds that show differential cytotoxicity against isogenic chicken DT40 cell lines with known DNA damage response pathways - Rad54/Ku70 mutant cell line (AID 743015); further: nearly all actives have a fitted effect of over 60% in size; further: potency means the concentration at half of the fitted maximal effect

Measured: Potency

CCOC(=O)/C=C/C(=O)O
inactive: [1] | [2] | [3] | [4] | [5] | [6] | [7] | [8] | [9] | [10] | [11] | [12] | [13] | [14] | [15] | Aromatase (Homo sapiens)

CCCCCCCC/C=C\CCCCCCCC(=O)OC(CO)CO
inactive: [1] | [2] | [3] | [7] | [9] | [10] | [16] | [15] | Aromatase (Homo sapiens)

Nc1ccc(S(=O)(=O)O)cc1
active: [17] 54.8 µM | [13] 38.8 µM
inactive: [1] | [18] | [3] | [7] | [8] | [9] | [10] | [11] | [16] | [12] | [14] | [15] | Aromatase (Homo sapiens)

CCC(C(=O)OCCN(CC)CC)c1ccccc1 (centres undefined)
inactive: [1] | [2] | [3] | [4] | [5] | [6] | [7] | [9] | [10] | [11] | [16] | [12] | [13] | [14] | [15] | Aromatase (Homo sapiens)

C/C=C(\C)C(=O)OCCC(C)CCC=C(C)C (centres undefined)
inactive: [1] | [2] | [3] | [7] | [8] | [9] | [10] | [16] | [15]

NC(=O)Nc1ccc(Cl)c(Cl)c1
inactive: [1] | [7] | [8] | [10] | [16] | [15] | Aromatase (Homo sapiens)
active: [17] 60.9 µM | [18] 60.9 µM

CCCCCCCCSCCO
inactive: [1] | [2] | [3] | [5] | [6] | [8] | [9] | [10] | [16] | [15] | Aromatase (Homo sapiens)

CNC(=O)N(c1ccccc1)c1ccccc1
inactive: [1] | [2] | [18] | [4] | [5] | [6] | [8] | [9] | [10] | [11] | [16] | [12] | [13] | [14] | [15] | Aromatase (Homo sapiens)

O=C1NCCN1
inactive: [1] | [2] | [18] | [3] | [8] | [9] | [10] | [11] | [16] | [12] | [13] | [14] | [15] | Aromatase (Homo sapiens)

N#C/C(=C1\SCC(c2ccccc2Cl)S1)n1ccnc1 (centres undefined)
active: [17] 26.6 µM | [18] 29.8 µM | Aromatase (Homo sapiens) 3.35 µM
inactive: [1] | [3] | [4] | [5] | [7] | [16] | [15]

CCOC(=O)C(C)Oc1ccc(Oc2nc3ccc(Cl)cc3o2)cc1 (centres undefined)
active: [17] 68.6 µM | [18] 61.1 µM
inactive: [1] | [3] | [6] | [9] | [10] | [16] | [15] | Aromatase (Homo sapiens)

Cc1cnc(C)c(C)n1
inactive: [1] | [2] | [3] | [8] | [9] | [10] | [16] | [15] | Aromatase (Homo sapiens)

CCCCC(=O)O[C@]1(C(=O)CO)CC[C@H]2[C@@H]3CCC4=CC(=O)CC[C@]4(C)[C@H]3[C@@H](O)C[C@@]21C
inactive: [1] | [17] | [3] | [7] | [8] | [9] | [10] | [16] | [13] | [15] | Aromatase (Homo sapiens)

O=C(CS)OCCOC(=O)CS
inactive: [1] | [3] | [7] | [10] | [16] | [15] | Aromatase (Homo sapiens)
active: [17] 68.6 µM | [18] 61.1 µM

CO/N=C1\CN(c2nc3c(cc2F)c(=O)c(C(=O)O)cn3C2CC2)CC1CN (centres undefined)
inactive: [1] | [17] | [3] | [7] | [11] | [16] | [12] | [13] | [14] | [15] | Aromatase (Homo sapiens)

C=CC(C)=CCC=C(C)C
inactive: [1] | [17] | [3] | [7] | [8] | [10] | [16] | [15] | Aromatase (Homo sapiens)

C[C@@H]1C[C@H]2[C@@H]3CCC4=CC(=O)C=C[C@]4(C)[C@@]3(F)[C@@H](O)C[C@]2(C)[C@@]1(O)C(=O)CO
active: [17] 0.553 µM | [18] 55.3 µM
inactive: [1] | [3] | [10] | [16] | [15] | Aromatase (Homo sapiens)

C=CC(=O)NCOCC(C)C
inactive: [1] | [2] | [18] | [3] | [7] | [8] | [16] | [15] | Aromatase (Homo sapiens)

NCC1CCCC(CN)C1 (centres undefined)
inactive: [1] | [17] | [18] | [3] | [4] | [5] | [6] | [8] | [9] | [10] | [16] | [15] | Aromatase (Homo sapiens)
